The source of these data is PubChem BioAssay (NCI).

Compounds without any hit were thinned out: in the full panel of roughly 83,000, 20% have a hit.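 48-hour exposure, single concentration, 96-well plates; percent growth endpoint where 0 means no net growth. Active: below 10.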 Unmarked numbers belong to inactive results. The source made the active and inactive calls.

One assay has as its system CAKI-1 renal. The assay is described as follows: NCI-60 one-dose screen, 48 h (100 = growth as untreated, 0 = no growth, -100 = all killed). The note with it: 10 µM unless noted.
For the molecule `CCOC(=O)CO`, the growth is 96.5%.

As to `Cc1cc(=O)n(Nc2ccccc2)c(O)c1C#N`, the growth is 92.5%.

With `CN(C)c1ccc(O)c2c1CC1CC3C(N(C)C)C(=O)C(C(N)=O)=C(O)C3(O)C(=O)C1=C2O` (stereo unspecified), the growth was -3.07% (active).

As to `COc1ccc2c(Cl)cc(NC(=O)Nc3c(C)cccc3C)nc2c1`, the growth is 11.1%.

On to `CC(=O)c1cccs1`, for which the growth was 102%.

As for `O=Cc1ccc(F)cc1`, the growth was 88.4%.

As for `C=CCC(OC(C)=O)c1ccc(C(C)C)cc1` (stereo unspecified), the growth is 121%.

For the molecule `CCOc1ccc(C(=O)NCC(C)C)cc1`, the growth is 101%.

Consider `Cc1ccc(NC(=O)c2ccccc2Cl)cc1`, for which the growth is 107%.

As for `CCCCNC(=O)c1ccc(OCC)cc1`, the growth was 100%.

On to `CC(=O)c1cccc(N(C)S(=O)(=O)c2ccc(C)cc2)c1`, for which the growth was 101%.

Turning to `Cc1nc(O)cc(=O)[nH]1`, the growth was 109%.

With `CCOc1ccccc1NC(=O)CCl`, the growth is 95.6%.

In the case of `Cc1ccc(S(=O)(=O)CCCl)cc1`, the growth is 117%.

On to `CC(CCC#N)(CCC#N)C(=O)c1ccccc1`, for which the growth was 112%.

Take `Cc1cc(CO)c(O)c(CO)c1`: the growth was 96.8%.

With `O=Cc1ccc(Cl)c(Cl)c1`, the growth is 111%.

For `Nc1cccc2cccc(O)c12`, the growth was 101%.

In the case of `Cc1cccc2ccccc12`, the growth was 91.6%.

As for `NC(=O)OCCO`, the growth is 99.6%.

On to `CCOC(=O)C(CCC#N)(CCC#N)C(=O)OCC`, for which the growth was 102%.

Take `CC(=O)c1cccc(NS(=O)(=O)c2ccc(C)cc2)c1`: the growth is 81.6%.

`CSc1nc2[nH]ncc2c(=O)[nH]1`: the growth was 103%.

On to `CC(=O)c1ccc(C)cc1`, for which the growth was 109%.

As for `O=c1[nH]c(=O)c2cc(Cl)cc(Cl)c2[nH]1`, the growth was 92%.

On to `OC(CBr)CCBr` (stereo unspecified), for which the growth is 92.4%.

A further assay deals with A498 renal. The assay is described as above. The note with it: 10 µM unless noted.
Consider `CCC(/C=C\C(C)=O)CC`, for which the growth is 90.4%.

Take `CCOC(=O)CO`: the growth was 97%.

For the molecule `Cc1cc(=O)n(Nc2ccccc2)c(O)c1C#N`, the growth was 115%.

Turning to `CN(C)c1ccc(O)c2c1CC1CC3C(N(C)C)C(=O)C(C(N)=O)=C(O)C3(O)C(=O)C1=C2O` (stereo unspecified), the growth was 26.2%.

Take `COc1ccc2c(Cl)cc(NC(=O)Nc3c(C)cccc3C)nc2c1`: the growth was 36.1%.

For `CC(=O)c1cccs1`, the growth is 76.6%.

For the molecule `O=Cc1ccc(F)cc1`, the growth is 103%.

For the molecule `O=C(O)c1ccc([N+](=O)[O-])cc1S(=O)(=O)O`, the growth is 108%.

Take `C=CCC(OC(C)=O)c1ccc(C(C)C)cc1` (stereo unspecified): the growth was 87.3%.

On to `CCOc1ccc(C(=O)NCC(C)C)cc1`, for which the growth is 92.1%.

Regarding `Cc1ccc(NC(=O)c2ccccc2Cl)cc1`, the growth was 79.2%.

`CCCCNC(=O)c1ccc(OCC)cc1`: the growth was 94.2%.

On to `CC(=O)c1cc(O)ccc1O`, for which the growth is 90.6%.

On to `Cc1nc(O)cc(=O)[nH]1`, for which the growth is 96.2%.

As to `CCOc1ccccc1NC(=O)CCl`, the growth was 113%.

`Cc1ccc(S(=O)(=O)CCCl)cc1`: the growth was 95.2%.

For the molecule `CC(CCC#N)(CCC#N)C(=O)c1ccccc1`, the growth is 89.9%.

Consider `Cc1cc(CO)c(O)c(CO)c1`, for which the growth was 95.5%.

Turning to `O=Cc1ccc(Cl)c(Cl)c1`, the growth is 83.3%.

For the molecule `CCN(C(C)=O)c1ccc([N+](=O)[O-])cc1`, the growth is 82.5%.

For the molecule `Nc1cccc2cccc(O)c12`, the growth is 97.9%.

`N#CCCN1C(=O)CCC1C(=O)O` (stereo unspecified): the growth is 98.9%.

As to `COC(=O)c1cccc([N+](=O)[O-])c1`, the growth is 92.9%.

In the case of `O=C(CC(CC(=O)c1ccccc1)c1ccccn1)c1ccccc1`, the growth was 94.2%.

Consider `C=COC(=O)C(C)(C)C`, for which the growth was 95.1%.

For the molecule `CSc1nc2[nH]ncc2c(=O)[nH]1`, the growth was 75.4%.

Regarding `CC(=O)c1ccc(C)cc1`, the growth was 94.5%.

Regarding `O=c1[nH]c(=O)c2cc(Cl)cc(Cl)c2[nH]1`, the growth was 121%.

As to `O=[N+]([O-])c1c(Cl)ncnc1Cl`, the growth was 90%.

As to `O=C1NCC2CCCC1C2` (stereo unspecified), the growth was 133%.

In the case of `OC(CBr)CCBr` (stereo unspecified), the growth is 97.5%.

In a further assay the test system is CCRF-CEM leukemia. The description is as above. The note with it: 10 µM unless noted.
`CCC(/C=C\C(C)=O)CC`: the growth is 105%.

Turning to `CCOC(=O)CO`, the growth is 102%.

In the case of `Cc1cc(=O)n(Nc2ccccc2)c(O)c1C#N`, the growth is 99.8%.

Take `CN(C)c1ccc(O)c2c1CC1CC3C(N(C)C)C(=O)C(C(N)=O)=C(O)C3(O)C(=O)C1=C2O` (stereo unspecified): the growth was 44.9%.

Regarding `COc1ccc2c(Cl)cc(NC(=O)Nc3c(C)cccc3C)nc2c1`, the growth was 86.5%.

For `CC(=O)c1cccs1`, the growth is 113%.

Turning to `O=C(O)c1ccc([N+](=O)[O-])cc1S(=O)(=O)O`, the growth is 81.2%.

Regarding `C=CCC(OC(C)=O)c1ccc(C(C)C)cc1` (stereo unspecified), the growth was 102%.

With `CCOc1ccc(C(=O)NCC(C)C)cc1`, the growth is 103%.

Consider `Cc1ccc(NC(=O)c2ccccc2Cl)cc1`, for which the growth was 85%.

As to `Cc1cc(NC(=O)c2ccccc2)c(Cl)cc1N`, the growth was 47.9%.

Turning to `CCCCNC(=O)c1ccc(OCC)cc1`, the growth is 94.9%.

`CC(=O)c1cccc(N(C)S(=O)(=O)c2ccc(C)cc2)c1`: the growth is 97.7%.

Take `CC(=O)c1cc(O)ccc1O`: the growth was 73.7%.

Take `Cc1nc(O)cc(=O)[nH]1`: the growth is 106%.

With `CCOc1ccccc1NC(=O)CCl`, the growth was 63.5%.

Regarding `Cc1ccc(S(=O)(=O)CCCl)cc1`, the growth is 101%.

On to `CC(CCC#N)(CCC#N)C(=O)c1ccccc1`, for which the growth is 93.3%.

For the molecule `O=Cc1ccc(Cl)c(Cl)c1`, the growth was 97.8%.

In the case of `CCN(C(C)=O)c1ccc([N+](=O)[O-])cc1`, the growth is 98.9%.

As for `Nc1cccc2cccc(O)c12`, the growth was 52.8%.

Take `Cc1cccc2ccccc12`: the growth was 102%.

Regarding `NC(=O)OCCO`, the growth is 99.5%.

Consider `CCOC(=O)C(CCC#N)(CCC#N)C(=O)OCC`, for which the growth was 94.7%.

With `N#CCCN1C(=O)CCC1C(=O)O` (stereo unspecified), the growth was 108%.

On to `O=C(CC(CC(=O)c1ccccc1)c1ccccn1)c1ccccc1`, for which the growth was 103%.

`CC(=O)c1cccc(NS(=O)(=O)c2ccc(C)cc2)c1`: the growth was 84%.

As for `C=COC(=O)C(C)(C)C`, the growth is 91.9%.

Consider `CSc1nc2[nH]ncc2c(=O)[nH]1`, for which the growth was 118%.

Consider `CC(=O)c1ccc(C)cc1`, for which the growth was 108%.

For the molecule `O=c1[nH]c(=O)c2cc(Cl)cc(Cl)c2[nH]1`, the growth was 99.6%.

On to `O=[N+]([O-])c1c(Cl)ncnc1Cl`, for which the growth is 99.1%.

Regarding `O=C1NCC2CCCC1C2` (stereo unspecified), the growth is 104%.

Regarding `OC(CBr)CCBr` (stereo unspecified), the growth was 88.2%.
